High-throughput results: PubChem BioAssay, National Center for Advancing Translational Sciences (NCATS)
The list is not random: actives were taken first. Their share in the collection is about 10%.
HP1b binding inh: HP1-beta chromodomain-methylated histone interaction inhibition | Potency, µM (titrated, usually from 114 µM), inactives show at the highest dose activity change, negative = inhibition, usual class: inhibitors | AlphaScreen HP1-beta / biotin-H3K9me3 peptide binding | 390,000 compounds, 0.56% hits; also: potency is read from the fitted curve at half-maximal effect; nearly all actives have a fitted effect of over 70% in size
Target sequence (P83916 whole entry, looked up): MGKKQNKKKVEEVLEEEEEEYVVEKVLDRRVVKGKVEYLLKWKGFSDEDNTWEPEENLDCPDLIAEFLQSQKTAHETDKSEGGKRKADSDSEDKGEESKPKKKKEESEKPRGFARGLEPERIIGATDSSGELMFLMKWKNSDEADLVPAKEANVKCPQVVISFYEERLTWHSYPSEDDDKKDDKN
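HP1-beta protein (50 nM final) preincubated 30 min at room temperature with biotinylated H3(1-18)K9me3 peptide (50 nM) in PBS pH 7.4, 0.01% Tween-20, then compound added for 30 min. AlphaScreen streptavidin donor/nickel chelate acceptor beads (10 ug/mL final), 30 min dark, luminescence read.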
BAZ2B block: blocks human BAZ2B; Q9UIF8; AlphaScreen BAZ2B-H3K14Ac peptide displacement; Potency, µM (highest dose often 114 µM), without a hit: at the top dose activity change, negative = inhibition, hits mostly inhibitors; 360,000 compounds, 4.4% hits; also: potency is read from the fitted curve at half-maximal effect; % is scaled to controls: 0 for no effect and ±100 for the full control effect; nearly all actives have a fitted effect of over 60% in size
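Inhibition is scored as reduced AlphaScreen emission. The BAZ2B/b-H3(5-23)K14Ac complex (50 nM each) in PBS pH 7.4, 0.01% Tween-20 meets compound (up to 110 uM) for 30 min at RT before bead addition.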
JMJD2A Tudor inh: inhibitors of human JMJD2A Tudor domain; O75164; AlphaScreen JMJD2A-Tudor / H3K4me3 peptide binding; Potency, µM (series often up to 114 µM), for the others: at the top dose activity change, negative = inhibition, usual class: inhibitors; 390,000 compounds, 4.4% hits; also: potency is read from the fitted curve at half-maximal effect; % is scaled to controls: 0 for no effect and ±100 for the full control effect; nearly all actives have a fitted effect of over 50% in size
CtBP-E1A inh: CtBP/E1A binding inhibition; 340,000 compounds, 0.49% hits; AlphaScreen GST-E1A/His-CtBP binding, 1536-well; active compounds read low; activity change, % (no concentration beside the values); in the data active = activity change below about -65%; inconclusive = mostly about -30% to -63%; also: % is scaled to controls: 0 for no effect and ±100 for the full control effect
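Protein mix (5X: 125 nM each GST-E1A, His-CtBP) was incubated with pinned compound 2 h at 37 deg C in dark, in 50 mM Tris pH 8.0 buffer with 300 mM NaCl. Glutathione donor and nickel acceptor beads followed; AlphaScreen signal read after 1 h.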
Six1-Eya2 blk: blocks human Six1 binding to Eya2; activity change, % (concentration not given with the values); AID 651725; 360,000 compounds, 0.56% hits; AlphaScreen GST-Six1/His-Eya2 binding, biochemical; active compounds read low; in the data active = activity change below about -65%; inconclusive = mostly about -30% to -63%; also: % is scaled to controls: 0 for no effect and ±100 for the full control effect
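AlphaScreen luminescence read after one hour at 37 °C in darkness. Pin-transferred compounds met GST-Six1 and His-Eya2 protein (5X stock 250 nM/500 nM) plus glutathione donor and Ni-chelate acceptor beads (5X, 50 ug/mL).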
G9a inh: G9a (human) methyltransferase inhibition. 350,000 compounds, 8.8% hits. AID 504332. Q96KQ7. Potency, µM (doses to about 102 µM), inactives show at the top dose activity, negative = inhibition, most hits filed as inhibitors. G9a H3K9 monomethylation, AlphaScreen, 2 h; also: potency is read from the fitted curve at half-maximal effect; % is scaled to controls: 0 for no effect and ±100 for the full control effect; nearly all actives have a fitted effect of over 75% in size
Target sequence (Q96KQ7 913-1193 limits assumed): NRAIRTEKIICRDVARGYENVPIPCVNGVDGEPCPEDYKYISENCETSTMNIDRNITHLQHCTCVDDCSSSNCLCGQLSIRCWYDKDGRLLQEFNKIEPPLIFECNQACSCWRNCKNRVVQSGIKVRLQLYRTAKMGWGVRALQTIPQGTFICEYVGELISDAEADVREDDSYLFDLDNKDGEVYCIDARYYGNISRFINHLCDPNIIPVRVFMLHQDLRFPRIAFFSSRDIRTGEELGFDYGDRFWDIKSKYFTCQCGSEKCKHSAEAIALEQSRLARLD
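Chemiluminescent proximity detection of H3K9 monomethylation, read after 10 min bead incubation in the dark. Reaction: 20 nM G9a, 500 nM biotin-H3K9 peptide, 20 uM SAM cofactor, 2 h, room temperature, following 15 min enzyme-compound preincubation.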
Starred values were filed as active, the others as inactive; ? = inconclusive; · = no result given; ! = not active in a repeat; [ ] = dose if it differs, or a comment. Unless noted, calls follow the shape of the dose curve; as a rule, active = well fitted inhibition curve with a large enough effect; inconclusive = small, poorly fitted or top-dose-only effect; inactive = no such curve, though single readings can be large or run the other way.

SMILES | HP1b binding inh | BAZ2B block | JMJD2A Tudor inh | CtBP-E1A inh | Six1-Eya2 blk | G9a inh
O=C(Nc1cccc(C(F)(F)F)c1)c1cccc(NS(=O)(=O)c2ccc(O)c(C(=O)O)c2)c1 | -1% | -18% | 56µM* | 3 | -11 | ?
Oc1ccc(-c2csc(-c3ccccc3)n2)cc1O | ? | 56µM* | 40µM* | -15 | -11 | ?
O=C(O)Cc1sc(-c2ccccc2)nc1-c1ccc(Cl)cc1 | · | · | · | -11 | -6 | ·
CCS(=O)(=O)c1ncc(Cl)c(C(=O)Nc2ccc(S(=O)(=O)N(C)c3ccccc3)cc2)n1 | 1%[57 µM] | ? | -22% | -5 | 14 | 40µM*
Cn1c(O)c(N=Nc2ccccc2)c2ccccc21 | 1% | -8% | -11% | -13 | 8 | 22µM*
Cc1ccc2nc(SCC(=O)Nc3ncccn3)[nH]c2c1 | 31% | ? | -28% | -8 | -5 | ·
Cc1ccc(-n2cccc2/C=C2\C(=N)N3N=C(C(C)C)SC3=NC2=O)cc1 | 1% | ? | ? | · | -12 | ?
Cc1ccc(NC(=S)NNC(=O)CCn2cc(C)cn2)cc1 | 29% | -2% | -11% | 2 | 2 | 50µM*
FC(F)(F)c1ccccc1-n1c(-c2cnccn2)n[nH]c1=S | 45% | -29% | -16% | -6 | -9 | ?
COc1ccccc1CNC(=O)Cn1c(=O)oc2cc(S(=O)(=O)NCc3ccccc3)ccc21 | 23% | -4% | -19% | · | · | 5%[59 µM]
COc1ccc(CCNC(=O)c2c(N)no[n+]2[O-])cc1OC | 28% | -9% | -12% | -24 | 0 | -23%
CNS(=O)(=O)c1cccc(C(=O)OCC(=O)NC2CCCC2)c1 | 34% | -4% | 4% | 8 | 6 | -31%[2.33 µM]
Nc1cc(Cl)ccc1CN1C(=O)c2ccccc2C1=O | · | · | · | 3 | 1 | ·
O=C(O)CCc1nn2c3ccccc3n(CC(=O)O)c2nc1=O | 22% | 2% | -1% | -8 | -16 | 50µM*
O=C(NCc1n[nH]c(=S)n1-c1ccccc1)c1cccs1 | 7% | -19% | 16µM* | 4 | -2 | 22µM*
CCNC(=O)C1(C)CCN(C(=O)c2ccc(C(F)(F)F)cc2)C1 (centres undefined) | · | · | · | 5 | 4 | ·
CN(Cc1cccs1)C(=O)COC(=O)CNC(N)=O | 52% | -5% | 8% | 10 | 3 | 9%
CC1(C(=O)Nc2cccc(OC(F)(F)F)c2)Cc2c(-c3cccc(C(N)=O)c3)ccnc2O1 (centres undefined) | · | · | · | 0 | 0 | ·
Cc1ccc2c(c1)C(=O)c1c(C(=O)O)cccc1-2 | -14% | -13% | -18%[11.4 µM] | · | -1 | -32%
COc1ccc2[nH]c(=O)c(-c3noc(-c4ccccc4)n3)cc2c1 | 43% | 50µM* | ? | -12 | -15 | ?
COc1cccc(CN2CCN(C(=O)Nc3ccc([N+](=O)[O-])cc3)CC2)c1 | 14% | -12% | -18% | -18 | -4 | ·
CCc1ccc(C(O)(c2ccccc2OC)C(CN2CCOCC2)c2ccccc2)cc1 (centres undefined) | 12% | · | -23% | 0 | -13 | 45µM*
Cc1nnc(Nc2ccc(O)cc2)[nH]c1=O | 4% | -26% | -11% | 2 | 0 | 50µM*
Cc1ccc(CN2C(=O)C3CCCN3c3ccc(S(=O)(=O)N4CCOCC4)cc32)cc1 (centres undefined) | · | -6% | · | · | · | 13µM*
COc1ccc(C2=NN3C(C2)c2ccccc2OC32C(=O)N(C)c3ccccc32)cc1 (centres undefined) | 16% | -7% | -24% | -7 | -11 | 25µM*
SMILES | HP1b binding inh | BAZ2B block | JMJD2A Tudor inh | CtBP-E1A inh | Six1-Eya2 blk | G9a inh
COc1cc(OC)cc(-c2n[nH]c(=S)n2-c2ccc3c(c2)OCCO3)c1 | 14% | -25% | 4.5µM* | -6 | -9 | 3.5µM*
CCN(c1ccccc1)S(=O)(=O)c1ccc(OC)c(NC(=O)C2CC(=O)N(Cc3ccccc3)C2)c1 (centres undefined) | 21% | -27% | -33% | · | 8 | 56µM*
O=C(Cn1cc(SCc2cccc(Cl)c2)c2ccccc21)N1CCOCC1 | 31% | -22% | -11% | -6 | -9 | 32µM*!
CC1CCc2nc3ccc(S(=O)(=O)N4CCC(C(=O)N5CCCCC5)CC4)cc3c(C(=O)O)c2C1 (centres undefined) | 35% | -6% | -16% | 2 | -6 | 45µM*
COc1ccc(Br)cc1[C@@H]1Nc2ccc(C(=O)O)cc2[C@@H]2C=CC[C@@H]21 | -7% | ? | -35% | · | · | ?
COc1cccc(CNC(=O)c2ccc(N3CCOCC3)c([N+](=O)[O-])c2)c1 | -2% | -23% | -13% | -1 | -15 | -7%
COc1cccc(NC(=O)Cc2ccccc2)c1 | 46% | -6% | 6% | 3 | 10 | -10%
CCC/C=N/NC(=O)c1[nH]c2c([N+](=O)[O-])cccc2c1C | 24% | 3% | -30% | 0 | -4 | -1%
CCCn1nnnc1NC(=O)c1cc(Cl)ccc1Cl | 12% | 56µM* | 40µM* | 3 | 2 | 8.9µM*
COc1ccc2sc(N(CCCN(C)C)C(=O)c3ccc(S(=O)(=O)N(C)Cc4ccccc4)cc3)nc2c1 | ? | ? | 50µM* | -28 | -27 | 45µM*
C=CCc1cc(OC)ccc1OCCOCCC(C(=O)OCC)C(=O)OCC | 134% | 34% | 47% | 23 | 22 | 65%[59 µM]
COCCn1nnnc1C(c1cc2cc(OC)c(OC)cc2[nH]c1=O)N1CCN(c2ccc(O)cc2)CC1 (centres undefined) | ? | 28µM* | 56µM* | -9 | -18 | ·
Cn1cccc1C(=O)N1CCC2(CCN(C(=O)Nc3cccc(F)c3)CC2)CC1 | · | · | · | · | · | -30%[12.7 µM]
CCOc1[nH]n(-c2ccccc2)c(=O)c1C=Nc1ccc(C(=O)OC)cc1 | 41% | -30% | -20% | · | -7 | ?
Nc1nonc1C(=O)N/N=C/c1ccc(-c2ccc(Cl)c(C(=O)O)c2)o1 | 14% | 79µM* | -24% | -5 | -17 | 32µM*
